Assay results from PubChem BioAssay AID504339 (National Center for Advancing Translational Sciences (NCATS), 2011).
In all, about 390,000 compounds went through this assay and about 17,000 (4.4%) were called active. Where a call stands in place of a potency, no number is given. Not shown: some 8% with an inconclusive outcome. Calls come from the whole dose curve; as a rule, active = well fitted inhibition curve with a large enough effect; inconclusive = small, poorly fitted or top-dose-only effect; inactive = no such curve, though single readings can be large or run the other way. The sample as a whole holds a higher share of actives than the screen did.

Target: Lysine-specific demethylase 4A (Homo sapiens) (UniProt O75164)
Assay: qHTS Assay for Inhibitors of JMJD2A-Tudor Domain; note: nearly all actives have a fitted effect of over 50% in size
Details: AlphaScreen JMJD2A-Tudor / H3K4me3 peptide binding; series mostly up to 114 µM
Potency is the fitted concentration of half-maximal effect.

Chain of Lysine-specific demethylase 4A (Homo sapiens) (O75164 whole entry, looked up, the tested form may be a part): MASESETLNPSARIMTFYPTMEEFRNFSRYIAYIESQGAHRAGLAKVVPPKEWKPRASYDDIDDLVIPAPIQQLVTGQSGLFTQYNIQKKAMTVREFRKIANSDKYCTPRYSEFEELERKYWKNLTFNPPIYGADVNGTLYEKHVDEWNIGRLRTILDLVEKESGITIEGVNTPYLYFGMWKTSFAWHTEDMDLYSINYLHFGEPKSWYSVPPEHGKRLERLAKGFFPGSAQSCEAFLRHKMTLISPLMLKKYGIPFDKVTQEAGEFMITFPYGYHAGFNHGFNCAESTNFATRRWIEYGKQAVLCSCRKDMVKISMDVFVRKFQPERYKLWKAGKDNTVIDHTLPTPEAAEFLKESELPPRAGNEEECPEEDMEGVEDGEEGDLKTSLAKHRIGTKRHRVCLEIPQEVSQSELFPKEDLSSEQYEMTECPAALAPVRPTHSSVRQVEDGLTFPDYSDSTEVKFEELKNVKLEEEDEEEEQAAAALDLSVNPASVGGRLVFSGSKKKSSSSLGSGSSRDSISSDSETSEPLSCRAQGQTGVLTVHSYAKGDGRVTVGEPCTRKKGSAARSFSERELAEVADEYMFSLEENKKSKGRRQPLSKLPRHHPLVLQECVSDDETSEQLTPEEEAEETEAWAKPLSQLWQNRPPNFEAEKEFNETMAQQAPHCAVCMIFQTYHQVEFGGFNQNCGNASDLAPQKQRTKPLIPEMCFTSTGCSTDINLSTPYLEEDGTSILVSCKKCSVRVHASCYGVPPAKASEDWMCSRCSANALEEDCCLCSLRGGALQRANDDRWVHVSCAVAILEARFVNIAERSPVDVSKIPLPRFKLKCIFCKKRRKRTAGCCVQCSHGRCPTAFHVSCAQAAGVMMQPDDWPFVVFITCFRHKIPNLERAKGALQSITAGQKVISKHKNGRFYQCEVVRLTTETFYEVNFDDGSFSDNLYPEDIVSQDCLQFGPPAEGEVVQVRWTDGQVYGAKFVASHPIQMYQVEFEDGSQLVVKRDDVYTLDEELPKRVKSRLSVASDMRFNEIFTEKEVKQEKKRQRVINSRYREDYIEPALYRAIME

| Compound | Potency |
| --- | --- |
| CCn1cc(C(=O)N2CCN(c3cc(C)ccc3C)CC2)c(=O)c2cc(S(=O)(=O)N(C)C3CCCCC3)ccc21 | inactive |
| Cc1oc(-c2ccccc2)nc1Cn1c(SCc2cccc(C(F)(F)F)c2)nc2cccnc21 | inactive |
| CCCc1cc(-c2n[nH]c(=S)n2Cc2ccccc2)cs1 | inactive |
| COc1ccc(C2C(C(C)=O)=C(O)C(=O)N2CCc2c[nH]c3ccccc23)cc1 (centres undefined) | inactive |
| COC(=O)c1sccc1S(=O)(=O)N(CC(=O)Nc1ccc(C)c(F)c1)c1ccc(C)c(C)c1 | inactive |
| O=C(CCS(=O)(=O)c1ccccc1)N(Cc1cccnc1)c1nc2c(F)cccc2s1 | inactive |
| CC(CN1CCCCC1)c1ccccc1 (centres undefined) | 3.98 µM (active) |
| Cc1ccc(NC(=O)/C(=C\c2ccccc2)NC(=O)c2ccco2)cc1 | inactive |
| COc1ccc(OCC(=O)NNC(=O)C2CCC2)cc1 | inactive |
| CS(=O)(=O)C1=NN2C(=N)/C(=C\c3ccc(OCCOc4ccccc4)cc3)C(=O)N=C2S1 | 56.2 µM (active) |
| Cc1cccc(C(=O)Nc2ccc(-c3nc4ncccc4o3)cc2C)c1 | inactive |
| Oc1ccc(CN2CCN(c3ncccn3)CC2)cc1 | 50.1 µM (active) |
| CCOc1ccc(OCC)c(NC(=O)CN(C)S(=O)(=O)c2cccc3nsnc23)c1 | 50.1 µM (active) |
| NS(=O)(=O)c1ccc(NC(=O)COc2ccc(S(=O)(=O)NC3CCCCC3)cc2)cc1 | inactive |
| Cc1ccc2nc(COc3ccc(NC(=O)COc4ccccc4F)cc3)cc(=O)n2c1 | inactive |
| Cc1ccccc1N/N=C/c1ccc(N2CCOCC2)cc1 | 50.1 µM (active) |
| CC(=O)c1ccc(NC(c2ccc(F)cc2)c2nnc(-c3ccccc3)o2)cc1 (centres undefined) | inactive |
| CCOn1c(=O)c(=O)n(O)c2ccccc21 | 44.7 µM (active) |
| CCOc1ccccc1NC(=O)CSc1ncc(S(=O)(=O)c2ccc(C(C)(C)C)cc2)c(=O)[nH]1 | inactive |
| COc1ccc(-c2nc(C)c(CCNC(=O)c3ccc(C(F)(F)F)cc3)s2)cc1OC | inactive |
| COc1cccc(/C=N\NC(=O)C2=NNC(=O)C2C)c1O (centres undefined) | 56.2 µM (active) |
| CCN(C(=O)Cn1c(=O)nc(-c2ccccc2)c2cc(Cl)ccc21)c1cccc(C)c1 | inactive |
| Cc1nn(-c2nc(-c3ccccc3)cc(C(F)(F)F)n2)c(C)c1Cl | inactive |
| Cc1cn(C)c(CC(=O)NCc2ccc(Cl)cc2)c1C(=O)O | inactive |
| O=C(CCCn1c(=O)c2cccn2c2cccnc21)NCc1ccc(F)cc1 | inactive |

| Compound | Potency |
| --- | --- |
| O=C(CNCc1ccco1)Nc1cc(S(=O)(=O)N2CCOCC2)ccc1N1CCCC1 | 79.4 µM (active) |
| COc1ccc(-c2nn(CC(=O)NC3CCCC3)c3c2cnc2ccc(F)cc23)cc1 | inactive |
| O=C1CSC(=S)N1/N=C/c1ccc(O)c([N+](=O)[O-])c1 | 20 µM (active) |
| CC(C)c1ccc(NC(=O)CN(C)S(=O)(=O)c2ccc3c(c2)c(=O)n(C)c(=O)n3C)cc1 | inactive |
| O=C(Cn1cc(SCc2cccc(Cl)c2)c2ccccc21)N1CCCCC1 | inactive |
| Cc1cc(Br)ccc1NC(=S)NC1CCCC1 | inactive |
| CCC(=O)N1CCc2cc(CNC(=O)Nc3ccccc3Cl)ccc21 | inactive |
| COc1ccc(Cn2c(C(=O)O)c(CNCCc3cccs3)c3ccc(OC)cc32)cc1 | inactive |
| COc1cccc(CN2CCc3nc(SCC(=O)Nc4ccccc4)[nH]c(=O)c3C2)c1 | inactive |
| Cc1nn(C)c(C(=O)NNC(=S)NC2CCCCC2)c1Cl | inactive |
| CC1=C(c2ccc(C)cc2)S(=O)(=O)NC1=NCCCN1CCN(c2cc(C)ccc2C)CC1 | inactive |
| Cc1ccc(-n2c(N)c(C(=O)N3CCOCC3)sc2=S)c(C)c1 | 35.5 µM (active) |
| CC(=O)Nc1cccc(/C(C)=N/NC(=O)c2c(-c3ccccc3Cl)noc2C)c1 | inactive |
| CCOc1ccc(NC(=O)c2cc3c(=O)n(Cc4cccs4)ccc3nc2C)cc1 | inactive |
| Cc1ccccc1Nc1c([N+](=O)[O-])ccc2nonc12 | inactive |
| Cc1cnc(NC(=O)Cn2cnc3c2c(=O)n(C)c(=O)n3C)s1 | inactive |
| Cc1ccc(/C=N\n2c(-c3ccccc3)n[nH]c2=S)s1 | 50.1 µM (active) |
| CCOC(=O)C1=C(c2ccc(OC)cc2)C(=O)c2ccccc2C1=O | 39.8 µM (active) |
| CCC(CC)c1nn2cc(-c3ccccc3)nc2s1 | inactive |
| CCN1CCN(Cc2c(O)ccc3oc(C)c(C(=O)Nc4ccc(C)cc4C)c23)CC1 | inactive |
| CCCCN(Cc1ccccc1)C(=O)C1CCN(Cc2sccc2C)CC1 | 5.62 µM (active) |
| CC(=O)Nc1ccc(N2C(=O)CC(Sc3nccc(C)n3)C2=O)cc1 (centres undefined) | inactive |
| CCOC(=O)c1nc(-c2ccc3c(c2)OCO3)[nH]c1C | inactive |
| COc1ccc(NC(=O)Cn2c(=O)n(CCC(C)C)c(=O)c3cccnc32)cc1Cl | inactive |
| CC(C)c1ccc(C2C(C#N)=C(N)Oc3c2oc(CO)cc3=O)cc1 (centres undefined) | inactive |

| Compound | Potency |
| --- | --- |
| CC(=O)Nc1cccc(OCC(=O)/C=C2\N(C)c3ccccc3C2(C)C)c1 | inactive |
| COc1cccc(Cn2c(SCc3ccc(C(=O)N4CCCCC4)cc3)nc3ccncc32)c1 | inactive |
| COc1ccc(OC)c(-c2noc(N3CCN(c4cc(Cl)ccc4C)CC3)n2)c1 | inactive |
| CCn1c(COc2c(C)cccc2C)nnc1SCc1nc2ccccc2c(=O)[nH]1 | inactive |
| Cc1cc(C)cc(NC(c2nnc(-c3cccc(F)c3)o2)c2ccc(F)cc2Cl)c1 (centres undefined) | inactive |
| CC(C)CC(=O)N1CCN(Cc2ccccc2Br)CC1 | 17.8 µM (active) |
| CCc1nnc2c3ccccc3nc(N3CCN(c4ccc(C)cc4C)CC3)n12 | inactive |
| Cn1c(SCC(=O)N2CCCC2)nnc1-c1ccc2c(c1)OCO2 | inactive |
| CN1/C(=c2/s/c(=C3/C(=O)N(c4ccccc4)NC3=Nc3ccccc3)n(C)c2=O)C(C)(C)c2ccccc21 | 28.2 µM (active) |
| O=C(CCC(=O)NNc1nc2ccccc2c2nc(-c3ccccc3)nn12)NCCCN1CCCC1=O | inactive |
| CCCS(=O)(=O)N1CCC(n2c(C(F)(F)F)nc3cccnc32)CC1 | inactive |
| COC(=O)c1ccccc1NC(=O)c1cc(-c2ccccc2O)no1 | inactive |
| COc1ccc(Cc2nc3ccc(C(=O)NCc4ccccc4C)cc3o2)cc1 | inactive |
| O=C(Nc1ccc(N2CCCC2=O)cc1)c1cncc(Br)c1 | inactive |
| Cc1ccc(SCC(=O)N2CCN(c3ccc(F)cc3)CC2)cc1 | inactive |
| CC1CCC(NC(=O)CNC(=O)c2ccc3ccccc3c2)CC1 (centres undefined) | inactive |
| CCNS(=O)(=O)c1ccc(NC(=O)CSc2nc(-c3ccco3)cc(C(F)(F)F)n2)cc1 | inactive |
| Cc1ccc2oc3c(c(=O)c2c1)C(c1ccc(O)cc1)N(Cc1ccc2c(c1)OCO2)C3=O (centres undefined) | inactive |
| CCOc1ccc(CN2CCN(CCCc3ccccc3)C(CCO)C2)cc1 (centres undefined) | inactive |
| COc1ccc(CN2CCN(Cc3cn(C)nc3-c3ccccc3)CC2CCO)c(C)c1C (centres undefined) | inactive |
| COc1cc(C(=O)NCCc2csc3nc(-c4ccccc4C)nn23)cc(OC)c1OC | inactive |
| CCOC(=O)c1ccc(NC(=O)c2csc3c2CCCCC3)cc1 | inactive |
| CCCOc1ccc(C2c3c(-c4ccccc4O)n[nH]c3C(=O)N2Cc2cccnc2)cc1 (centres undefined) | inactive |
| CN(C(=O)CN1C(=O)/C(=C/c2ccc(Cl)cc2)SC1=S)C1CCS(=O)(=O)C1 (centres undefined) | inactive |
| CCOc1cc(C=NNC(=O)CCCC(=O)NN=Cc2ccc(O)c(OCC)c2)ccc1O | inactive |

| Compound | Potency |
| --- | --- |
| CCOC(=O)CSc1nnc(CNC(=O)c2cccs2)n1-c1cc(OC)ccc1OC | inactive |
| Cc1cc(C)n2nc(C(=O)N3CCN(Cc4ccc5c(c4)OCO5)CC3)nc2n1 | inactive |
| COc1ccccc1N1CCN(/N=C\C(Br)=C\c2ccccc2)CC1 | 39.8 µM (active) |
| O=C(c1ccc2c(c1)N(Cc1ccccc1)C(=O)c1ccccc1S2(=O)=O)N1CCC(Cc2ccccc2)CC1 | inactive |
| COc1ccccc1NC(=S)N1CCN(C(c2ccccc2)c2ccccc2)CC1 | inactive |
| COc1ccc(NC(C(=O)Nc2cccc(C(C)=O)c2)c2ccccc2)cc1 (centres undefined) | 17.8 µM (active) |
| COC(=O)CC1Oc2ccccc2-n2cc(-c3ccccc3)nc21 (centres undefined) | inactive |
| CCOc1ccc(Nc2nc(Cl)nc(N3CCN(c4ccc(OC)cc4)CC3)n2)cc1 | 44.7 µM (active) |
| C=CCn1c(=S)[nH]c2scc(-c3ccco3)c2c1=O | 28.2 µM (active) |
| CCc1ccc(-n2nnc(-c3nc(-c4ccccc4)no3)c2C)cc1 | inactive |
| O=C(CSc1nc2nccnc2c(=O)n1CCc1c[nH]c2ccccc12)Nc1ccccc1F | inactive |
| CCc1cc(-c2nnc(SCC(=O)NC3CC3)n2C)cs1 | inactive |
| COc1ccc(-c2c(C)c3ccc(O)c(CN4CCCC4)c3oc2=O)cc1OC | inactive |
| Cc1cccc2c1-c1sc(C(=O)Nc3ccc(F)cc3F)cc1CO2 | inactive |
| CCOc1ccccc1N1C(=O)CC(Sc2nccc(C)n2)C1=O (centres undefined) | inactive |
| Cc1ccc(CNC(=O)CSc2c3c(nc4cc(Cl)ccc24)CCCC3)cc1 | inactive |
| O=C(CC(c1cccs1)N1Cc2ccccc2C1=O)Nc1ccc(F)cc1F (centres undefined) | inactive |
| CCOc1ccccc1NC(=O)c1ccc2c(c1)CCN2S(=O)(=O)c1ccc(C)cc1 | inactive |
| Cc1ccc(-n2c(-c3ccc(Cl)cc3)n[nH]c2=S)cc1 | 50.1 µM (active) |
| C=CC[n+]1c(-c2ccc(C)cc2)csc1NNC(=O)Nc1ccccc1 | 28.2 µM (active) |
| COc1cc(C=NNC(=O)c2cccnc2)ccc1OC(=O)c1ccccc1F | inactive |
| COc1cc(NC(=O)c2noc3c2CSc2ccccc2-3)cc(OC)c1OC | inactive |
| Cc1cc(C)nc(NS(=O)(=O)c2ccc(NC(=O)c3cc(=O)c4ccc(C)c(C)c4o3)cc2)n1 | inactive |
| Cc1cccc(CCNC(=O)c2ccc3c(c2)nc2n3CCC(C)C2)c1 (centres undefined) | inactive |
